Source: PubChem BioAssay AID1863 (Southern Research Specialized Biocontainment Screening …, 2009)
Several values for one entry are separate records, joined by “and”; a condition that tells them apart may be missing. Equal entries are not always repeated. Out of some 300,000 compounds screened, about 480 (0.16%) were called active.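 How the source made its calls: active means inhibition over 29.93%, a cutoff 3 SD above the screen mean, later confirmed by dose response; inconclusive means inhibition over 29.93% but no dose response follow-up; inactive means inhibition at most 29.93% or unconfirmed.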 Not all results are given here. Entries with a potency or affinity are not part of this list.

assay: PhoP-dependent GFP reporter repression – Salmonella Typhimurium, primary screen (AID 1863);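 further: 0% = low Mg2+ inducing control and 100% = high Mg2+ repressing control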; conditions: S. Typhimurium PhoP-regulated promoter GFP reporter, 4 h; at 50 µM; stronger effect = higher value

inhibition, inactive:
CC(=O)Nc1ccc(S(=O)(=O)NC(C)C(=O)NC(C)c2ccccc2)cc1 (stereo not drawn) -5.32%, Cc1ccccc1OCC(=O)NC(=S)Nc1ccccc1N1CCN(S(C)(=O)=O)CC1 -1.77%, CC1=C(C(=O)OC(C)C)C(c2ccsc2)NC(=O)N1C (stereo not drawn) -5.45%, Cc1ccc(S(=O)(=O)NCCC(=O)NCC(=O)Nc2c(C)cccc2C)cc1C -4.98%, Cc1nc2ccccc2n1CCCOc1ccccc1 5.12%, OC(COc1ccc(Cl)cc1)CN1CCC(Cc2ccccc2)CC1 (stereo not drawn) -10.4%, CC1(C)CCC(=O)C=C1Nc1ccc(F)c(Cl)c1 -5.11%, CCC(CC)C1=NN2C(=N)/C(=C/c3ccc(OC(=O)c4ccco4)cc3)C(=O)N=C2S1 -9.8%, C=CCN(c1ccccc1)S(=O)(=O)c1cccc(C(=O)N2CC(C)CC(C)C2)c1 (stereo not drawn) -1.91%, CCCOc1ccc(C(C)(O)CN2CCOCC2)cc1 (stereo not drawn) 6.65%, CCOC(=O)C1CCN(Cc2ccc(O)c3ncccc23)CC1 6.23%, Oc1ccc(CN2CCCCC2)c2cccnc12 8.92%, CN(Cc1ccccc1)S(=O)(=O)c1ccccc1[N+](=O)[O-] 6.63%, CCn1cc(C(=O)NC(C)C)c(=O)c2cc(F)c(N3CCN(C(=O)c4ccco4)CC3)cc21 3.82%, CCn1cc(C(=O)O)c(=O)c2cnc(N3CCN(C(=S)Nc4ccccc4Cl)CC3)nc21 14.7%, COc1ccccc1NC(=S)N1CCN(c2ccccc2F)CC1 -4.74%, COc1ccc(CCNC(=O)C(C(=O)c2ccc(F)cc2)n2ccccc2=O)cc1OC (stereo not drawn) 7.45%, Cc1cc(C)n(CCNS(=O)(=O)c2ccc(C)c(C)c2)n1 5.17%, CC(C)(C)NC(=O)NC(=O)CSc1ncn[nH]1 4.4%, O=C(NC(=S)NNC(=O)c1cc2ccccc2cc1O)c1ccco1 -4.81%, O=C(NNC(=O)c1ccccc1O)c1ccco1 4.25%, O=C1CC(c2cc([N+](=O)[O-])ccc2Cl)c2c(ccc3ccccc23)N1 (stereo not drawn) -8.09%, COc1cccc(/C=C/C(=O)OCC(=O)Nc2ccccc2Sc2ccccc2)c1 14.5%, COC(=O)C1=CO[C@@H](OC2OC(CO)C(O)C(O)C2O)[C@@H]2[C@@H](C)[C@@H](O)C[C@H]12 (stereo partly drawn) -2.72%, Cc1ccc(C)c(/C(O)=C2/C(=O)C(=O)N(CCN3CCOCC3)C2c2ccc(C)o2)c1 (stereo not drawn) 3.28%, Cc1ccc(S(=O)(=O)Oc2ccc(/C=N/NC(=O)c3nn(C)cc3Cl)cc2)cc1 1.65%, Cc1ccccc1NC(=O)Cn1nc(-c2ccc(Cl)s2)ccc1=O -3.56%, O=C(c1cnc2n(c1=O)CCS2)N1CCN(C(c2ccccc2)c2ccc(Cl)cc2)CC1 (stereo not drawn) 3.09%, O=C(O)/C=C/c1ccc([N+](=O)[O-])o1 23.2%, O=C1CN(/N=C/c2ccc([N+](=O)[O-])o2)C(=O)N1 -5.89%, COc1ccc2nc(Nc3ccc4c(c3)OCO4)sc2c1 14%, CC(C)CN(C(=O)COC(=O)CCCc1nc2ccccc2s1)c1c(N)n(Cc2ccccc2)c(=O)[nH]c1=O -9.27%, O=C(NCCCc1ccccc1)c1ccc(-n2cncn2)c([N+](=O)[O-])c1 2.7%, O=c1[nH]cc(O)c(=O)[nH]1 6.24%, O=c1[nH]cc(-c2ccccc2)c(=O)[nH]1 -0.675%, O=[N+]([O-])c1ccccc1/C=N/n1c(C2CCCCC2)n[nH]c1=S 8.51%, Cn1c(-c2ccccc2)c(CCO)c2ccccc21 -0.97%, c1ccc(-n2c3ccccc3c3ccccc32)cc1 -2.33%, O=C(CN(Cc1ccc(Br)cc1)S(=O)(=O)c1ccccc1)NCC1CCCO1 (stereo not drawn) -5.51%, Cc1ccc(N2CC(C(=O)Nc3ccccc3C(=O)NC3CCCCC3)CC2=O)cc1 (stereo not drawn) 3.33%, CC(NC(=O)CCNC(=O)c1ccccc1Cl)C1CC2CCC1C2 (stereo not drawn) 10.5%, Cc1cccc(Nc2cc(=O)[nH]c(=O)[nH]2)c1C 11.8%, NC(=O)c1ncn([C@@H]2O[C@H](CO)[C@@H](O)[C@H]2O)c1O 2.19%, Nc1ncnc2c1ncn2[C@@H]1O[C@H](CO)[C@@H](O)[C@H]1O 3.62%, Nc1ccn([C@@H]2O[C@H](CO)[C@@H](O)[C@@H]2O)c(=O)n1 -7.73% and -0.16%, Nc1ccn([C@@H]2O[C@H](CO)[C@@H](O)C2O)c(=O)n1 (stereo partly drawn) -5.08% and -1.41%, Nc1cnn(C2OC(CO)C(O)C2O)c(=O)n1 (stereo not drawn) -3.56%, Nc1nc(Cl)nc2c1ncn2[C@@H]1O[C@H](CO)[C@@H](O)[C@H]1O -6.56% and 6.76%, Cc1cc(C)c(NC(=O)CNC(=O)CN2C(=O)NC3(CCCc4ccccc43)C2=O)c(C)c1 (stereo not drawn) 0.74%, Cc1cccc(Nc2nccc(N(C)C)c2C#N)c1 -5.86%, COc1ccc(-c2noc(CCC(=O)NCCN3CCN(c4ccccc4F)CC3)n2)cc1 -6.34%, O=C(Nc1cccc2ccccc12)N1CC=C(c2ccccc2)CC1 8.64%, CC(CN1CCCCC1)C(=O)NN (stereo not drawn) 2.4%, O=C(CNC(=O)c1ccccc1F)N/N=C/c1cn[nH]c1-c1ccccc1 -11.6%, Cc1cc(OCC(=O)OCC(=O)N(C)c2c(N)n(Cc3ccccc3)c(=O)[nH]c2=O)ccc1Cl -6.01%, O=C(NCC1CCCO1)c1cccnc1Nc1ccccc1F (stereo not drawn) 8.77%, CC1=C(C(=O)Nc2cccc([N+](=O)[O-])c2)C2(CCC(C)CC2)OC1=O (stereo not drawn) -3.06%, O=C(Cc1ccc(-n2c(=O)[nH]c3ccsc3c2=O)cc1)NCc1cccnc1 0.29%
